High-throughput results from PubChem BioAssay.
Compounds with a hit are over-represented: about 0.83% of the library has one in this group of screens.
Gli-Sufu antag = Gli-Sufu pathway antagonism; Sufu-KO-LIGHT fibroblasts, Gli luciferase reporter luminescence; 340,000 tested, 0.74% active; AID 588413; inhibition, % at 5 µM;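 active = inhibition above about 55%, limit read from the data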;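 note: 0% = DMSO-treated cells and 100% = wells with medium but no cells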
NCOA2 inhibitor = inhibits human steroid receptor coactivator 2; HEK293 GAL4-SRC2 luciferase reporter, luminescence; inhibition, % at 9 µM; AID 651957; 370,000 tested, 0.17% active;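 active = inhibition above the mean inhibition of all tested compounds plus 3 SD, set per campaign, cut at about 52% in these data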;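 note: 0% = DMSO treated cells and 100% = cells given Gossypol at 36 µM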
LRH-1 inv ag = inverse agonists of human LRH-1 (NR5A2); O00482; HEK293T StAR-luciferase reporter, LRH-1 transfected, 24 h; inhibition, % at 3.6 µM; 360,000 tested, 0.13% active;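 active = inhibition above the mean inhibition of all tested compounds plus 3 SD, cut at about 73% in these data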;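 note: 0% = DMSO wells and 100% = reporter-only cells lacking LRH-1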
SRC3 inh = human NCOA3 inhibition; 360,000 tested, 0.17% active; Q9Y6Q9; inhibition, % at 3.6 µM; HEK293 GAL4-SRC3 luciferase reporter, luminescence;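 active = inhibition above a per-campaign cutoff, the mean of all compounds plus 3 SD, cut at about 60% in these data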;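 note: 0% = DMSO-treated cells and 100% = gossypol-treated cells at 36 µM; higher means less SRC3-driven luciferase light from the GAL4 reporter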
SRC1 inh = inhibitors of human steroid receptor coactivator 1 (SRC1); HEK293 GAL4-SRC1 luciferase reporter, luminescence; inhibition, % at 3.6 µM; 360,000 tested, 0.12% active;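 active = inhibition above the campaign mean plus 3 SD, with each screening campaign given its own cutoff, cut at about 60% in these data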;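 note: 0% = DMSO treated cells and 100% = gossypol at 36 µM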
Gli-Sufu confirm = Gli-SUFU antagonism confirmation, single concentration | Sufu-KO-LIGHT cells, Gli luciferase reporter, luminescence | AID 602428 | shares compounds with Gli-Sufu antag | inhibition, % at 5 µM | 2,500 tested, 40% active;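 active = mean inhibition at 5 µM reaching about 45%, limit read from the data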;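 note: plate controls were DMSO-treated cells for no effect and wells lacking cells for full effect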
SufuKO cytotox = cytotoxicity counter-screen for Gli-SUFU antagonists. Sufu-KO-LIGHT cells cytotoxicity, ATP luminescence. cytotoxicity, % at 5 µM. shares compounds with Gli-Sufu antag. 2,500 tested, 32% active;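 active = mean cytotoxicity at 5 µM above about 25%, limit read from the data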;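 note: cells exposed to compound overnight for roughly 16 to 18 hours; plate controls were DMSO wells with cells for no effect and medium without cells for full effect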
Wnt3a cs = counter-screen for Gli-SUFU antagonists: Wnt3a reporter inhibition; 2,500 tested, 20% active; shares compounds with Gli-Sufu antag; inhibition, % at 6.25 µM; Wnt-LIGHT cells, Wnt3a-driven luciferase reporter, luminescence;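 active = mean inhibition above about 25%, limit read from the data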
* marks the source's active call; other numbers are inactive results; nt = no result given.

SMILES | Gli-Sufu antag | NCOA2 inhibitor | LRH-1 inv ag | SRC3 inh | SRC1 inh | Gli-Sufu confirm | SufuKO cytotox | Wnt3a cs
Cc1nc2ncccn2c1-c1csc(Nc2ccc(N(C)C)cc2)n1 | 61.7* | 9.2 | 29.8 | 2.2 | -21.1 | 57.4* | 45.4* | -90.4
Cc1cc(Cl)c2oc(C(=O)N3CCN(c4ccncc4)CC3)c(C)c2c1 | 68.0* | -7.9 | -16.8 | -5.8 | 3.6 | 25.6 | 22.9 | -36.0
CCOC(=O)N1CCN(C(=O)C[C@H]2C[C@@]3(C(=O)OC)C(=C[C@H](COCc4ccccc4)O[C@@H]3C)N(Cc3ccc(Cl)cc3Cl)C2=O)CC1 | nt | -6.3 | nt | nt | nt | nt | nt | nt
Cc1cnn2c(C3CC3)ccnc12 | 57.7* | 11.7 | 18.3 | -9.4 | -3.9 | 11.9 | 19.2 | -7.5
Fc1ccc(Cn2ccc3ccc(-c4ccc5ccn(Cc6ccc(F)cc6)c5c4)cc32)cc1 | nt | -41.9 | nt | nt | nt | nt | nt | nt
CCCCC(=O)N1CCN(C(=O)c2ccc3c(c2)nc(C)n3C2CCCC2)CC1 | nt | 2.5 | nt | nt | nt | nt | nt | nt
COc1ccc(Nc2ncc(C(=O)N3CCN(Cc4ccccc4)CC3)c3ccccc23)cc1 | 99.2* | -23.0 | -3.6 | 17.7 | 15.3 | 29.4 | 6.5 | -89.7
Cc1cc(C(=O)O[C@@H]2CCC[C@]3(C(=O)N(Cc4ccccc4)c4ccccc43)[C@H]2NC(=O)CCc2ccccc2)no1 | nt | -1.2 | nt | nt | nt | nt | nt | nt
O=C(Cc1cccs1)Nc1ccc2c(c1)C(=O)OC2 | 99.0* | 1.5 | 2.3 | 2.5 | 3.0 | 14.8 | 4.8 | 1.6
CC(=O)c1cn(CCOc2ccccc2C)c2ccccc12 | 64.6* | 19.5 | 25.1 | 28.4 | 18.8 | 56.3* | 24.7 | 29.6*
Cc1csc(SCC(=O)Nc2ccccc2)n1 | -12.4 | -10.9 | -7.6 | -27.2 | -19.0 | nt | nt | nt
CCCCCCCCN1C(=O)[C@@H](CC(=O)NCc2cccs2)C[C@@]2(C(=O)OC)C1=C[C@H](C(C)C)O[C@@H]2C1CC1 | nt | 2.1 | nt | nt | nt | nt | nt | nt
COc1ccc(OC)c(NC(=O)CCN2CCN(c3ccccc3F)CC2)c1 | 10.5 | 1.7 | -12.7 | -0.6 | -9.6 | nt | nt | nt
COc1ccc(S(=O)(=O)N2CCCC(C(=O)N3CCOCC3)C2)cc1Cl (stereo not drawn) | -4.7 | 6.9 | -3.5 | -4.0 | -14.8 | nt | nt | nt
O=C(NC1CCCCN(Cc2ccc(OC(F)(F)F)cc2)C1=O)c1cccc(C(F)(F)F)c1 (stereo not drawn) | nt | -1.5 | nt | nt | nt | nt | nt | nt
COc1ccc(N2CCN(C(=O)CC(C)S(=O)(=O)c3ccc4c(c3)NC(=O)CO4)CC2)cc1 (stereo not drawn) | -18.5 | 19.3 | 19.9 | 2.3 | 3.8 | nt | nt | nt
COCC(=O)N1CCC(Oc2ccc(C(=O)NCCCn3cccn3)cc2)CC1 | 53.3 | -1.0 | -4.9 | -15.4 | 17.3 | 21.2 | 6.6 | 4.7
COc1ccc(CNS(=O)(=O)c2csc(C(N)=O)c2)cc1OC | 55.2* | -5.6 | 19.6 | -18.9 | -2.0 | 21.9 | 3.3 | -25.2
O=C(COC(=O)c1cccnc1Nc1ccccc1F)NCCN1C(=O)CSC1=O | 50.5 | -20.1 | 16.2 | -11.4 | 11.6 | 20.4 | -2.5 | -30.8
Cc1cccc(N(C)S(=O)(=O)c2ccc(-c3cnc(C4CC4)o3)cc2)c1 | 59.3* | 20.8 | 20.9 | 9.9 | -17.7 | 56.6* | 54.9* | -15.1
Oc1ccccc1N1CCN(C(=S)Nc2ccc(SC(F)F)cc2)CC1 | 75.5* | -1.3 | -18.7 | -27.1 | 12.6 | 22.9 | 19.7 | -8.8
CCOc1ccc(NCC(=O)c2ccc(C)cc2)cc1 | 60.9* | -1.6 | -5.0 | -8.4 | -0.7 | -4.7 | 20.9 | -77.2
O=C(CSc1nnc(Cn2nnc3ccccc32)o1)N(Cc1ccc(Cl)cc1)c1ccccc1 | 64.1* | 18.1 | 20.4 | 33.7 | 25.1 | 63.2* | 29.4* | 11.0
Cc1ccc(/C=N/NC(=O)c2c(C)nc3ccc(Br)cn23)cc1 | 45.1 | 5.8 | 0.8 | -256.4 | 0.9 | nt | nt | nt
CCCCCCCOc1ccc(OC(=O)c2cccnc2)cc1 | 74.2* | -29.6 | -0.3 | -26.9 | -1.8 | 60.4* | 19.9 | -8.4
